Compound activity from PubChem BioAssay.
DT40 TDP1 CPT: qHTS for Inhibitors of human tyrosyl-DNA phosphodiesterase 1 (TDP1): qHTS in cells in presence of CPT | chicken DT40 Tdp1-/-;hTDP1 cells + 20 nM CPT, ATP luminescence, 48 h | Potency, µM (highest dose often 46.2 µM), most hits filed as inhibitors | 420,000 compounds, 12% hits | AID 686979, 2013; note: nearly all actives have a fitted effect of over 55% in size
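Chicken DT40 Tdp1-/- cells stably complemented with human TDP1 were seeded at 400 cells/well in medium containing 20 nM camptothecin, exposed to pin-transferred compounds, and grown at 37 °C for at least 48 hr. Viability was read as ATP luminescence.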
PLK1 PBD inh: qHTS for Inhibitors of PLK1-PDB (polo-like kinase 1 - polo-box domain): Primary Screen. Serine/threonine-protein kinase PLK1 (Homo sapiens), P53350. Plk1 PBD binding of FITC phosphopeptide, fluorescence polarization. Potency, µM, hits mostly inhibitors. 360,000 compounds, 2.8% hits. AID 720504, 2013; note: series mostly up to about 57 µM; nearly all actives have a fitted effect of over 65% in size
VDR inhibitor: Inhibitors of the vitamin D receptor (VDR): qHTS. Vitamin D3 receptor (Homo sapiens), P11473. VDR-SRC2-3 peptide fluorescence polarization, 2 h. Potency, µM, most hits filed as inhibitors. 400,000 compounds, 0.93% hits. AID 504847, 2011
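Inhibition of the VDR/SRC2-3 peptide interaction is quantified by fluorescence polarization. Compounds (23 nl, pintool) incubate with the reagents for 2 hours at ambient room temperature.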
TDP1 block: qHTS Assay for Inhibitors of Tyrosyl-DNA Phosphodiesterase (TDP1) | Tyrosyl-DNA phosphodiesterase 1 (Homo sapiens), Q9NUW8 | 350,000 compounds, 0.28% hits | AID 485290, 2010 | recombinant TDP1, AlphaScreen DNA substrate cleavage | Potency, µM (top dose mostly 130 µM), usual class: inhibitors; note: nearly all actives have a fitted effect of over 40% in size
Target sequence (Q9NUW8 whole entry, looked up): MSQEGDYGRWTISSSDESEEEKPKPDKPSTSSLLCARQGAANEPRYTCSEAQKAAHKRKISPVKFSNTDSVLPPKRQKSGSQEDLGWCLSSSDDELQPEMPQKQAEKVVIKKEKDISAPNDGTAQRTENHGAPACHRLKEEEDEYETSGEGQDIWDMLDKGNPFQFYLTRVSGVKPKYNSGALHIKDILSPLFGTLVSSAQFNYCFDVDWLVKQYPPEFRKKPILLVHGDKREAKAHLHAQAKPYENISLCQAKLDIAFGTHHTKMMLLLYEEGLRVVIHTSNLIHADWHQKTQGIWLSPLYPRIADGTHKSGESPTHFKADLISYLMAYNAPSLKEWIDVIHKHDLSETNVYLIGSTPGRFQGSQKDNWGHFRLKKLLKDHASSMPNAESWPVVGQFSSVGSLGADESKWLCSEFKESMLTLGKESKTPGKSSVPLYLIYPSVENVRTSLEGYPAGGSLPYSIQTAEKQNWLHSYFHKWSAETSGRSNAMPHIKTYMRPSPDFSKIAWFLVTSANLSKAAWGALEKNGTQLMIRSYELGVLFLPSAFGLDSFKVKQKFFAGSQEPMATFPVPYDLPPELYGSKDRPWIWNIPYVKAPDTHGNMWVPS
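Recombinant human Tdp1 (E. coli-expressed, 1 nM final) preincubated with compounds 15 min at room temperature, then 5'-biotin/3'-phosphotyrosine-FITC DNA substrate (15 nM final) added for 5 min. AlphaScreen beads (10 ug/ml final) added 10 min; cleavage lowers signal.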
TDP1 cell noCPT: qHTS for Inhibitors of human tyrosyl-DNA phosphodiesterase 1 (TDP1): qHTS in cells in absence of CPT. AID 686978, 2013. DT40 Tdp1-/- hTDP1 cells, no CPT, ATP luminescence, 48 h. Potency, µM (series often up to 46.2 µM), hits mostly inhibitors. 420,000 compounds, 15% hits; note: nearly all actives have a fitted effect of over 55% in size
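Growth kinetics read by CellTiter-Glo luminescence after ≥48 hr at 37 °C. Cells: DT40 Tdp1-/- stably carrying human TDP1, 400 per well, compound exposure in the absence of CPT (DMSO vehicle).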
KAT2A inh: qHTS Assay for Inhibitors of GCN5L2. GCN5L2 HAT assay, ThioGlo1 CoA-SH fluorescence. Potency, µM (titrated, usually from 58.9 µM), most hits filed as inhibitors. Histone acetyltransferase KAT2A (Homo sapiens), Q92830. 390,000 compounds, 0.21% hits
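Compounds, pin-transferred from DMSO stocks, meet 20nM GCN5L2 for 15 min before the reaction begins with H3(1-25) peptide (75uM) and acetyl-CoA (70uM). Thiol-reactive ThioGlo1 reports CoA release over 20 min at room temperature.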
Numbers stand for hits; . = inactive; ? = inconclusive; / = not tested or not shown; [ ] = another dose, or the depositor's remark. Hits are enriched below; roughly 18% of the tested compounds scored in any of these assays. Calls come from the whole dose curve; as a rule, active = well fitted curve in the direction sought with a large enough effect; inconclusive = small, poorly fitted or top-dose-only effect, or another doubt; inactive = no such curve, though single readings can be large; an effect the other way counts as inactive or inconclusive.

SMILES	DT40 TDP1 CPT	PLK1 PBD inh	VDR inhibitor	TDP1 block	TDP1 cell noCPT	KAT2A inh
COc1cccc(C(=O)N(Cc2ccc(N(C)C)cc2)Cc2ccco2)c1	?	/	.	.	?	.
COc1cccc(OCc2nnc(SCC(=O)NCc3ccco3)n2CCc2ccccc2)c1	16µM	.	.	.	23µM	.
CCCOc1ccc(C2C(=O)N(C3CCCCCC3)CC(=O)N2C(C)C)cc1OC (stereo not given)	?	/	.	.	?	.
CCN(CC)S(=O)(=O)c1ccc(N/N=C(\C)c2ccncc2)nc1	23µM	.	.	.	?	.
N#C/C(C(N)=O)=C1/SC=C(c2ccccc2)N1c1ccccc1	?	.	.	.	18.4µM	.
COc1ccc(N(CC(=O)N2c3ccccc3CC2C)S(=O)(=O)c2c(C)nn(C)c2C)cc1 (stereo not given)	?	.	.	.	18µM	.
CCCCN(C)C(=O)C1CCN(Cc2ccc(OCc3ccccc3)cc2)CC1	?	.	.	.	16.4µM	.
Clc1ss/c(=N\c2ccccn2)c1Cl	.	.	.	.	.	.
C=C(C)C(=O)Oc1ccc(N2C(=O)[C@@H]3C4C=CC(C4)[C@@H]3C2=O)cc1	?	.	.	/	?	.
CCOc1ccc(N(C(=O)/C=C/C(=O)Nc2cc(C)on2)C(C(=O)NC2CCCC2)c2ccccc2C)cc1 (stereo not given)	16µM	.	.	.	16µM	?
COCC(C)n1c(SC(C)C(=O)NC2CCCCC2C)nc2ccccc2c1=O (stereo not given)	?	.	.	.	?	.
CC1CCN(S(=O)(=O)c2ccc3c(c2)N(CC(=O)NCCN2C(C)CCCC2C)C(=O)CS3)CC1 (stereo not given)	.	.	.	.	.	.
CC1=NNC(=O)C1C(c1ccccc1)C1C(=O)NN=C1C (stereo not given)	/	/	/	.	/	.
CNS(=O)(=O)c1cccc(C(=O)OCC(=O)c2c(N)n(Cc3ccccc3)c(=O)n(C)c2=O)c1	15µM	.	.	/	?	/
CCN1CCN(c2nc3ccccc3nc2C(C#N)C(=O)OC2CCCCC2)CC1 (stereo not given)	23µM	.	.	.	23µM	.
O=C(Cn1cc2c(n1)CCCCC2)Nc1ccccc1Br	.	.	.	/	.	.
C[C@]12C(=O)N(c3cccc(F)c3)C(=O)N1[C@@H]1c3ccccc3OC[C@@H]1[C@H]2c1ccccc1	12µM	.	.	/	21µM	.
COC(=O)[C@@H]1C[C@@H](NC(=O)c2ccc(C(F)(F)F)cc2)CN1Cc1cccc(O)c1	.[9.04 µM]	/	/	/	.	/
COc1ccc(C2(CNC(=O)c3cccc([N+](=O)[O-])c3)CCOCC2)cc1OC	?	15µM	?	.	?	.
CCOc1cc(N2CCOCC2)c(OCC)cc1NC(=O)C(C)Oc1ccccc1 (stereo not given)	?	.	.	.	13µM	.
Cc1ccc(-c2nc3sccn3c2Nc2ccccc2C)cc1	?	/	.	.	23µM	.
Cc1cc(C)c2nc(N(CCCN(C)C)C(=O)c3ccc(S(=O)(=O)N4CC(C)OC(C)C4)cc3)sc2c1 (stereo not given)	16µM	.	.	.	21µM	.
CCn1c(=O)c2cc(C(=O)NCCC(C)C)sc2c2ccccc21	.	.	.	/	?	.
O=C(N/N=C/c1ccc[nH]1)c1cc(-c2ccc(Cl)cc2)nc2ccccc12	?	.	.	.	9.2µM	.
CCC1CN(C(=O)N2CCC(C(=O)NCCc3ccccc3Cl)CC2)c2cc(C)ccc2O1 (stereo not given)	16µM	/	.	.	21µM	.
SMILES	DT40 TDP1 CPT	PLK1 PBD inh	VDR inhibitor	TDP1 block	TDP1 cell noCPT	KAT2A inh
CCOC(=O)C1=C(N)Oc2cc(O)ccc2C1c1ccc(F)cc1F (stereo not given)	.	.	.	/	.	.
O=C(Nc1ccc(F)cc1)C1CCN(S(=O)(=O)c2ccc3c(c2)CCCN3C(=O)C2CCC2)CC1	18µM	/	.	.	8.2µM	.
O=C1/C(=C\c2ccc(O)c(O)c2)SC(=S)N1Cc1ccccc1	21µM	.	.	/	18µM	.
COc1ccccc1NC(=O)c1oc2ccccc2c1NC(=O)Cc1cccs1	?	/	.	.	?	.
Cc1cc([N+](=O)[O-])ccc1NC(=O)Nc1ccc(F)cc1F	5.2µM	.	.	.	4.6µM	.
CCCCC[C@@H](C)N1C[C@@H](COCc2ccccc2)Oc2cc(N3CC[C@@H](O)C3)ccc2S1(=O)=O	?	.	/	/	16µM	/
C/C(=N\Nc1cc(Cl)nc(C)n1)c1ccccc1	?	.	.	.	.	.
NNC(=O)/C(=C\c1ccc(Br)cc1)NC(=O)c1cccs1	.	.	.	.	.	.
CCCN(CCC)C(=O)[C@@H](CCC(=O)O)NC(=O)c1ccccc1	/	/	.	.	/	.
CCc1nn2c(=O)c(S(=O)(=O)Nc3ccccc3)c(C)nc2s1	.	.	.	/	.	.
Nn1c(SCc2cc([N+](=O)[O-])cc3c2OCOC3)nnc1-c1cccnc1	.	.	.	.	.	.
CC1=C(C(=O)OC2CCCC(C)C2)C(c2ccccc2)NC(=O)N1 (stereo not given)	.	.	.	/	.	.
COCC(=O)N1CCC2(CC1)CN(C(=O)Nc1cccc(C#N)c1)C2	.	/	.	/	.	.
COc1cc(/C=C2/C(=O)NN(c3ccc(C)c(Cl)c3)C2=O)cc([N+](=O)[O-])c1O	.	?	?	/	.	.
CCOC(=O)C1CCCN(C(=O)Cn2nc(CC)n3c(cc4sccc43)c2=O)C1 (stereo not given)	?	.	.	.	?	.
O=C(c1cc(C2CC2)nn1-c1ccccc1)N1CCN(c2ccccc2O)CC1	?	.	.	.	16µM	.
Cc1cc(C)c(C)c(C(=O)C(=O)c2ccccc2)c1	.	.	.	/	.	/
O=C(OCN1C(=O)c2ccccc2C1=O)c1cc(S(=O)(=O)N2CCOCC2)ccc1F	.	.	.	.	.	.
COc1ccc(-c2noc(CCC(=O)NCc3ccc(C)cc3)n2)cc1	.	/	.	.	.	.
CCOC(=O)N(C)c1c(CC)nc2c(OCc3ccccc3)cccn12	20.6µM	.	/	/	23.1µM	/
FC(F)(F)c1cccc(NC(=S)NNC(=S)Nc2ccc(Cl)cc2)c1	/	/	/	.	/	.
